GRK2 aptamer HTS: blocks RNA aptamer binding to human GRK2. inhibition of aptamer binding, % at 10 µM. bead flow cytometry, FAM-aptamer displacement from GRK2. hit rate 0.59% among 330,000. P25098. AID 488847;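 active = inhibition of aptamer binding above 40%, roughly 3 SD of noise, on plates passing a quality check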;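 note: median bead fluorescence of bound FAM aptamer so fluorescent compounds give negative values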
HDAC3 inh: human HDAC3 inhibition. O15379. recombinant HDAC3, fluorogenic peptide/trypsin coupled, fluorescence. inhibition, % at 8.3 µM. hit rate 0.15% among 320,000. AID 2718; in the data active = inhibition above about 26%, passing the limit was not always enough; inconclusive = no clear call, values can overlap the other calls
ALR H2O2 inh: inhibitors of human sulfhydryl oxidase ALR | P55789 | purified ALR, DTT oxidation, H2O2 HRP-luminol luminescence | inhibition, % (no concentration beside the values) | hit rate 3.8% among 290,000 | AID 485317;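 active = mean replicate inhibition above about 79%, with every replicate also reaching it, limit read from the data; inconclusive = only one of the two criteria met; inactive = mean below limit and not every replicate reaching it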
Target sequence (P55789 whole entry, looked up): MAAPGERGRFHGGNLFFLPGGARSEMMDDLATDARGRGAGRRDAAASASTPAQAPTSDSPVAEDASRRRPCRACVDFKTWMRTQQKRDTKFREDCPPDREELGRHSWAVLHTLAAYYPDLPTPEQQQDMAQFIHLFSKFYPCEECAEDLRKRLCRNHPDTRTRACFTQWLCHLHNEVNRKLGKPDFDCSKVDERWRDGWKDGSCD
Rce1 inhib: inhibitors of yeast Ras-converting enzyme; Q03530; yeast membranes, quenched prenylated peptide cleavage fluorescence; hit rate 0.27% among 290,000; AID 2563; calls only;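 active = fall in fluorescence gain of 50% or more versus controls, with final raw signal at or below 3038400; inconclusive = same 50% fall but final raw signal above 3038400; inactive = fall in fluorescence gain under 50%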;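 note: plate controls were neutral control wells for no effect and wells lacking membranes for full effect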
Target sequence (Q03530 whole entry, looked up): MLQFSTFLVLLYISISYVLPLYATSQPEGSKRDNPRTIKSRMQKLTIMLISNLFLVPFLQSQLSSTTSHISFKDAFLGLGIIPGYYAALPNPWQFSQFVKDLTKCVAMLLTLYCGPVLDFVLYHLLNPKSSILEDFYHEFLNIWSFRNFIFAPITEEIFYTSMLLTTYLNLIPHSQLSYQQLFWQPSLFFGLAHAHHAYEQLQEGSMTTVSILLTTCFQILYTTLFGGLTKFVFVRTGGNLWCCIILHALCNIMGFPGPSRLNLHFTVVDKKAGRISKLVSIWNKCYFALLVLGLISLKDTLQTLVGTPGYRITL
Efflux pump inh: inhibitors of Candida antifungal efflux pumps expressed in yeast; hit rate 0.44% among 330,000; AID 485275; inhibition, % at 10 µM; S. cerevisiae Candida pump triplex, Nile Red efflux;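 active = plate passing quality check with inhibition over a set limit, or well fluorescence over plate mean plus 4 SD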;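 note: Nile Red retained in pooled yeast measured as flow cytometry median fluorescence; 0% = buffer negative control and 100% = Enniatin B positive control; higher means more Nile Red kept so more efflux inhibition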
Rtt109 HAT inh: inhibitors of Candida albicans Rtt109/Vps75 histone acetyltransferase; Q5AAJ8; purified Rtt109/Vps75, ThioGlo CoA-SH fluorescence, 4 h; inhibition, % at 34.9 µM; hit rate 0.16% among 330,000;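 active = inhibition of at least 50% in every replicate; inconclusive = best replicate reaches 50% inhibition but some replicates fall short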
* = called active by the depositor. This is a sample that favours compounds with a hit; in the whole collection about 4.5% have one here.

CN1CCN(c2ccccc2NC(=O)c2ccc(N3CCCC3)c([N+](=O)[O-])c2)CC1 was read as GRK2 aptamer HTS 0.0, HDAC3 inh -4.6, ALR H2O2 inh 10.9, Rce1 inhib inactive, Efflux pump inh 0.1 and Rtt109 HAT inh 0.8.
For NC(=O)CC(NC(=O)c1ccc(Br)cc1)c1ccc(N2CCCCCC2)c([N+](=O)[O-])c1 (stereo not drawn) the results were GRK2 aptamer HTS 4.0, HDAC3 inh 10.7, ALR H2O2 inh -1.4, Rce1 inhib inactive, Efflux pump inh -0.1 and Rtt109 HAT inh 12.7.
For COc1ccccc1-c1cc(C(=O)NC2CCN(C)CC2)c2ccc(Cl)c(C)c2n1 the results were GRK2 aptamer HTS 19.0, HDAC3 inh 1.8, ALR H2O2 inh -6.6, Rce1 inhib inactive, Efflux pump inh 1.6* and Rtt109 HAT inh -10.6.
`CC(=O)c1ccc(N=Nc2ccc(N)cc2)cc1` gave GRK2 aptamer HTS 0.0, HDAC3 inh 10.4, ALR H2O2 inh 42.0, Rce1 inhib inactive, Efflux pump inh 0.0 and Rtt109 HAT inh 11.1.
For Cc1nc(N2CCOCC2)c2c(C)c(C(=O)Nc3ccccc3C(F)(F)F)sc2n1 the results were GRK2 aptamer HTS 4.0, HDAC3 inh 0.8, ALR H2O2 inh -1.1, Rce1 inhib active, Efflux pump inh 0.7 and Rtt109 HAT inh 3.1.
For COCCN1C(=O)/C(=C/c2ccc(Oc3ccc([N+](=O)[O-])cn3)c(OC)c2)SC1=Nc1ccccc1 the results were GRK2 aptamer HTS 0.0, HDAC3 inh 8.5, ALR H2O2 inh -7.4, Rce1 inhib active, Efflux pump inh 0.2 and Rtt109 HAT inh -3.2.
CCOC(=O)c1c(C)oc2cc(Br)c(OC(C)C(=O)OCC)cc12 (stereo not drawn) was read as GRK2 aptamer HTS 2.0, HDAC3 inh 6.8, ALR H2O2 inh -18.5, Rce1 inhib inactive, Efflux pump inh -0.1 and Rtt109 HAT inh 1.8.
CCCOc1ccc(N2CC(C(=O)NC3=NCCS3)CC2=O)cc1 (stereo not drawn) was read as GRK2 aptamer HTS 3.0, HDAC3 inh 2.8, ALR H2O2 inh -3.9, Efflux pump inh 0.0 and Rtt109 HAT inh 12.8.
Screening CCCn1nc(C(=O)NNC(=O)CCCOc2ccc(OC)cc2)c2ccccc2c1=O returned GRK2 aptamer HTS 0.0, HDAC3 inh 6.5, ALR H2O2 inh 5.5, Efflux pump inh 0.1 and Rtt109 HAT inh -2.4.
`O=S(=O)(Nc1ccc(O)c(NS(=O)(=O)c2ccccc2)c1)c1ccccc1` gave GRK2 aptamer HTS 2.0, HDAC3 inh -2.6, ALR H2O2 inh 86.7*, Rce1 inhib inactive, Efflux pump inh -0.2 and Rtt109 HAT inh -6.5.
`COc1ccc(N2CCN(CC(O)COc3cc(C)cc(C)c3)CC2)cc1` (stereo not drawn) gave GRK2 aptamer HTS 2.0, HDAC3 inh 6.3, ALR H2O2 inh 69.0, Rce1 inhib inactive, Efflux pump inh 0.0 and Rtt109 HAT inh -6.1.
Screening COc1ccc(S(=O)(=O)NCCSCc2ccccc2C)cc1Br returned GRK2 aptamer HTS 0.0, HDAC3 inh 6.0, ALR H2O2 inh 97.9*, Rce1 inhib inactive, Efflux pump inh 0.0 and Rtt109 HAT inh 5.6.
`CCCn1cc(C(CC(=O)O)C(=O)O)c2ccccc21` (stereo not drawn) gave GRK2 aptamer HTS 2.0, HDAC3 inh 3.5, ALR H2O2 inh 1.5, Rce1 inhib inactive, Efflux pump inh -0.2 and Rtt109 HAT inh 0.6.
Screening NC(=O)C1CCCCc2c1[nH]c1ccc(Cl)cc21 (stereo not drawn) returned GRK2 aptamer HTS 0.0, HDAC3 inh 4.4, ALR H2O2 inh 97.8*, Rce1 inhib inactive, Efflux pump inh -0.1 and Rtt109 HAT inh -2.8.
`CCn1c(CN2CCN(c3ccc(Cl)cc3)CC2)nc2ccccc21` gave GRK2 aptamer HTS 0.0, HDAC3 inh 3.4, ALR H2O2 inh 95.7*, Rce1 inhib inactive, Efflux pump inh 0.0 and Rtt109 HAT inh -4.0.
Screening Cc1noc(NS(=O)(=O)c2ccc(N/C=C/C(=O)c3ccc(F)cc3)cc2)c1C returned GRK2 aptamer HTS 1.0, HDAC3 inh -0.6, ALR H2O2 inh 7.6, Rce1 inhib inactive, Efflux pump inh -0.1 and Rtt109 HAT inh 4.0.
CCn1c(C)nc2cc(C(=O)N/N=C(\C)c3ccccc3O)ccc21 was read as GRK2 aptamer HTS 4.0, HDAC3 inh 3.1, ALR H2O2 inh 6.2, Rce1 inhib inactive, Efflux pump inh -0.1 and Rtt109 HAT inh 0.8.
O=c1c(Cl)cc(Cl)nn1-c1ccccc1 was read as GRK2 aptamer HTS 0.0, HDAC3 inh -1.6, ALR H2O2 inh 97.8*, Rce1 inhib inactive, Efflux pump inh 0.0 and Rtt109 HAT inh -1.5.
Screening CC1(C)CC(=O)C2=C(C1)Nc1ccccc1NC2c1nc2ccccc2[nH]1 (stereo not drawn) returned GRK2 aptamer HTS 0.0, HDAC3 inh 0.6, ALR H2O2 inh 97.8*, Rce1 inhib inactive, Efflux pump inh 0.0 and Rtt109 HAT inh -1.4.
For O=S(=O)(c1ccc(Br)cc1)N1CCCN(Cc2ccccc2F)CC1 the results were GRK2 aptamer HTS 5.0, HDAC3 inh -3.9, ALR H2O2 inh -5.0, Rce1 inhib inactive, Efflux pump inh 6.8* and Rtt109 HAT inh 1.9.
Screening COc1cc(N=Nc2c(C)n(C)n(-c3ccccc3)c2=O)ccc1N returned GRK2 aptamer HTS 0.0, HDAC3 inh 3.2, ALR H2O2 inh 98.5*, Rce1 inhib inactive, Efflux pump inh -0.3 and Rtt109 HAT inh 10.7.
Screening N#CC1=C(S)N(c2ccccc2)C(c2ccc(-c3cc(Cl)ccc3Cl)o2)NC1=O (stereo not drawn) returned GRK2 aptamer HTS 0.0, HDAC3 inh 12.0, ALR H2O2 inh 11.5, Rce1 inhib inactive, Efflux pump inh 0.5* and Rtt109 HAT inh 11.3.
`CNC(=S)NNc1nc(N2CCOCC2)nc(N2CCOCC2)n1` gave GRK2 aptamer HTS 0.0, HDAC3 inh -7.2, ALR H2O2 inh 84.9*, Rce1 inhib inactive, Efflux pump inh 0.3 and Rtt109 HAT inh -7.2.
`Nc1ccc(S(=O)(=O)NNC(=O)C(=O)NNc2ccccn2)cc1` gave GRK2 aptamer HTS 0.0, HDAC3 inh -5.8, ALR H2O2 inh 98.7*, Rce1 inhib inactive, Efflux pump inh 0.0 and Rtt109 HAT inh 0.5.
CN(CC(=O)Nc1ccccc1Cl)CC(=O)Nc1sc2c(c1C(N)=O)CCC2 was read as GRK2 aptamer HTS 0.0, HDAC3 inh -1.1, ALR H2O2 inh 38.9, Rce1 inhib inactive, Efflux pump inh -0.1 and Rtt109 HAT inh -4.6.
S=c1[nH]cnc2sc(Nc3ccccc3)nc12 was read as GRK2 aptamer HTS 0.0, HDAC3 inh 19.4, ALR H2O2 inh -2.8, Rce1 inhib inactive, Efflux pump inh 0.0 and Rtt109 HAT inh -0.6.
For COc1ccc(/C=N\Nc2ccc([N+](=O)[O-])cc2[N+](=O)[O-])c(C(=O)O)c1OC the results were GRK2 aptamer HTS 2.0, HDAC3 inh 4.9, ALR H2O2 inh 98.5*, Rce1 inhib inactive, Efflux pump inh -0.1 and Rtt109 HAT inh 15.2.
`O=C(O)CCc1nnc(SCC(=O)Nc2ccc(Cl)c(C(F)(F)F)c2)[nH]c1=O` gave GRK2 aptamer HTS 0.0, HDAC3 inh -1.5, ALR H2O2 inh 47.3, Rce1 inhib inactive, Efflux pump inh 0.2 and Rtt109 HAT inh -11.4.
For O=C(c1cc(Br)ccc1O)N1CCN(S(=O)(=O)Cc2ccccc2)CC1 the results were GRK2 aptamer HTS 0.0, HDAC3 inh 6.0, ALR H2O2 inh 0.6, Efflux pump inh -0.3 and Rtt109 HAT inh -2.5.
